Experimental data reported in paper PMC4552634, “A New Set of Chemical Starting Points with Plasmodium falciparum Transmission-Blocking Potential for Antimalarial Drug Discovery” (PLoS ONE, 2015).
Screen size: about 13,000 compounds; about 3,200 (25%) showed an effect of 50% or more. This is one part of the list.

Tested on: P. falciparum stage V gametocytes
Design: BacTiter-Glo ATP luminescence viability of purified stage V gametocytes in 384-well plates, per cent inhibition versus DMSO
Conditions: 48 h, 5 µM; inhibitor

Row | Structure (SMILES) | % Inhibition [%]
1 | CC(C)(C)c1ccc(CNCCOc2ccc(Nc3nnc(-c4ccc(-c5ncc[nH]5)cc4)o3)c3ccccc23)cc1 [TCMDC-138667] | -26.34
2 | CCOc1cc(C(=O)N[C@@H](Cc2ccccc2)[C@H](O)CNCc2cc(OC)cc(OC)c2)cc(N2CCCC2=O)c1 [TCMDC-134571] | -29.57
3 | CC(=O)N1CCC(C(=O)Nc2ccc(-c3cccc(-c4nc5c(C)cccc5[nH]4)c3)cc2)CC1 [TCMDC-132167] | -9.717
4 | NC[C@H](CC1CCCCC1)NC(=O)c1ccc(-c2ccnc3[nH]ccc23)s1 [TCMDC-134150] | 38.45
5 | CN(Cc1cccc(O)c1)C1CCCN(c2cc(NC(=O)c3ccc(F)cc3)ccn2)C1 (stereo not drawn) [TCMDC-134960] | -31.52
6 | Cc1cc(C)c2oc(-c3cccc(NC(=O)c4ccc([N+](=O)[O-])o4)c3C)nc2c1 [TCMDC-123704] | 43.1
7 | CC(C)COc1ccc(Cl)cc1Cc1ccc(-c2nc3ccc(CCN4CCCC4)cc3[nH]2)o1 [TCMDC-136890] | 21.95
8 | CCOC(=O)CNC(=O)c1cc(=O)c2ccccc2o1 [TCMDC-131778] | 11.83
9 | COc1cc2nc(NC3CCN(Cc4ccccc4)CC3)nc(N)c2cc1OC [TCMDC-131886] | 84.09
10 | CCCCc1cc(NC2CCN(C)CC2)nc(Nc2ccccc2)n1 [TCMDC-133994] | 6.593
11 | CCN(C(=O)CSc1cc(C)c2cc(C)cc(C)c2n1)C1CCS(=O)(=O)C1 (stereo not shown) [TCMDC-123568] | -6.938
12 | S=C(NN=Cc1ccccn1)Nc1ccc2c(c1)OCCO2 [TCMDC-132009] | 95.93
13 | O=C(NC1CC1)c1cnc(N2CCC(c3ccccc3)CC2)c(Cl)c1 [TCMDC-134605] | 18.88
14 | Cc1[nH]c(C)c(-c2ccc(OCc3ccc(F)cc3)nc2)c(=O)c1Br [TCMDC-135657] | 60.6
15 | COc1cccc2cc(C(=O)N[C@@H](CC(C)C)C(=O)N[C@H](C=NNC(=O)OC(C)(C)C)CC(C)C)oc12 [TCMDC-136062] | 12.96
16 | O=C(/C=C/c1ccc(Cl)c(Cl)c1)NCCCCCCN1CCN(C(=O)Nc2ccc(Cl)c(Cl)c2)CC1 [TCMDC-135835] | 30.42
17 | Cc1ccc(CN2CCN(Cc3cccc(NC(=O)c4ccc5ccccc5c4)c3)CC2)cc1C [TCMDC-141887] | -29.11
18 | CC(=O)N(Cc1ccc(-c2ccc(CNCCc3ccccc3)cc2)cc1)C1CCN(Cc2ccccc2)CC1 [TCMDC-140530] | 41.5
19 | COc1ccc(CN(C2CC2)C(C)C(=O)c2[nH]c(C)c(C(C)=O)c2C)cc1 (stereo not drawn) [TCMDC-125037] | 53.61
20 | Cc1cc(CNCC(CCNc2cc(=O)c3ccccc3[nH]2)NCc2cc(Br)cc(Br)c2)oc1C (stereo not shown) [TCMDC-140347] | 61.99
21 | C[C@H](NC(=O)c1c(CN2CCC(NC(=O)CC(C)(C)C)CC2)c(-c2cccs2)nc2ccccc12)C1CCCCC1 [TCMDC-141792] | 25.58
22 | COc1cc(Cc2cnc(N)nc2N)ccc1OCc1csc(-c2ccc(Cl)cc2)n1 [TCMDC-138680] | 16.88

Row | Structure (SMILES) | % Inhibition [%]
23 | Cc1nc(N)nc(N)c1OCCCCOc1ccccc1 [TCMDC-131353] | -22.41
24 | Fc1ccccc1-c1cc(Nc2ccncc2)nc(-c2cccnc2)n1 [TCMDC-125415] | 17.65
25 | CCOc1ccc(C(=O)Nc2cc(Br)c3c(c2)CNCC3)cc1C(F)(F)F [TCMDC-139732] | 37.39
26 | CC(C)COc1ccc(Cl)cc1Cc1ccc(-c2nc3ccc(Br)cc3[nH]2)o1 [TCMDC-136705] | 53.1
27 | Cc1cc(N2CCOCC2)nc(Nc2ccc(NC(=O)Nc3ccc(F)cc3)cc2)n1 [TCMDC-124956] | -1.746
28 | O=C(Cc1ccccc1)NC(CCN1CCC(NC(=O)c2ccc(Cl)cc2)CC1)c1ccc(Cl)c(Cl)c1 (stereo not drawn) [TCMDC-141709] | -3.295
29 | C[C@H](Cc1ccc(OCCCCCOc2ccc(C[C@@H](C)NC[C@H](O)c3cccc(Cl)c3)cc2)cc1)NC[C@H](O)c1cccc(Cl)c1 [TCMDC-131563] | 110.4
30 | Cc1ccc(C)c2sc(N3CCN(C(=O)c4ccc([N+](=O)[O-])o4)CC3)nc12 [TCMDC-124315] | 103
31 | O=c1cc(NCCC(CNCc2ccc(Br)o2)NCc2cc(Br)cc(Br)c2)[nH]c2ccccc12 (stereo not shown) [TCMDC-140348] | 17.71
32 | O=C(NCCc1cccc(F)c1)c1ccc(N2CCN(c3ccncc3)CC2)cn1 [TCMDC-135153] | 19.99
33 | O=C(NC1CCN(Cc2ccccc2)C1)c1ccc(Nc2ccc(Br)cc2)nc1 (stereo not shown) [TCMDC-133798] | -17.8
34 | O=C(Nc1ccc(C(F)(F)F)cc1)c1ccc(NCCCN2CCCCCC2)c([N+](=O)[O-])c1 [TCMDC-125681] | 11.61
35 | CCC[C@@H]([C@@H](CC1CCCCC1)C(=O)N[C@H](C(=O)Nc1nccs1)C(C)(C)SCCNC(=O)OCC)N(O)C=O [TCMDC-137778] | 36.34
36 | CC(C)(C)c1ccc(CNC(=O)c2cc(CNC3CCNC3)ccc2O)cc1 (stereo not shown) [TCMDC-140761] | 47.42
37 | Cc1cc(N(C)C2CCN(C)C2)nc(Nc2ccc(Cl)cc2)n1 (stereo not shown) [TCMDC-137010] | 65.31
38 | Cc1nc2ccc(S(=O)(=O)Nc3ccc(C(=O)N[C@@H](CCC(=O)O)C(=O)O)cc3)cc2c(=O)[nH]1 [TCMDC-137978] | -10.92
39 | CCC[C@@H]([C@@H](CC1CCC(C)CC1)C(=O)N[C@@H](CO)C(=O)Nc1nccs1)N(O)C=O (stereo partly shown) [TCMDC-138150] | 0.01446
40 | O=C(/C=C/c1ccc(Cl)c(Cl)c1)NCCCCCN1CCC(CCNC(=O)/C=C/c2ccc(Cl)c(Cl)c2)CC1 [TCMDC-139998] | 17.18
41 | Cc1ccc(NC(=O)NC2CCN(c3ccnc4ccccc34)CC2)cc1 [TCMDC-133588] | 13.19
42 | COc1ccc(C=CC(=O)NC(=O)c2ccccc2OC(=O)c2ccccc2)cc1OC [TCMDC-125709] | 14.45
43 | O=C(/C=C/c1ccc(Cl)c(Cl)c1)NCCCCCN1CCC(NC(=O)Nc2ccc(C(F)(F)F)cc2)C1 (stereo not shown) [TCMDC-139527] | -24.61
44 | CC(C)(C)c1nn(-c2ccccc2)c2[nH]c(=O)c(CNCc3ccc4c(c3)OCO4)cc12 [TCMDC-123910] | 11.81

Row | Structure (SMILES) | % Inhibition [%]
45 | CC(CO)(CO)NCc1cc2c3ccccc3c(CNC(C)(CO)CO)cc2c2ccccc12 [TCMDC-137752] | 88.47
46 | Cc1ccc(C(=O)Nc2cccc(-c3ccc(N4CCN(C)CC4)nn3)c2)cc1[N+](=O)[O-] [TCMDC-124931] | 60.61
47 | Cc1cc(CNCCCCCCCNCc2ccc(-c3ccccc3)cc2)ccc1O [TCMDC-140415] | 101
48 | NC(=O)c1cccc(C(=O)Nc2ccc(-c3cccc(-c4nc5ccc(C(F)(F)F)cc5[nH]4)c3)cc2)c1 [TCMDC-132200] | -70.46
49 | CN1CCN(c2ccnc3cc4c(cc23)N(C(=O)Nc2ccc(-c3ccncc3)c3ccccc23)CC4)CC1 [TCMDC-139371] | 4.895
50 | Cc1cccc(-c2nc3cc(NC(=O)c4ccc([N+](=O)[O-])o4)ccc3o2)c1 [TCMDC-123925] | 17.49
51 | c1ncc(CCNc2nc(Nc3ccc4c(c3)OCO4)nc(NC3CCCC3)n2)[nH]1 [TCMDC-139739] | 13.1
52 | CC(=O)Nc1ccc(OCCCCN(Cc2ccccc2C(F)(F)F)c2ccc(C(F)(F)F)c(C#N)c2)c(Cl)c1 [TCMDC-133358] | 47.4
53 | COc1cc2c(cc1OC)C(C(=O)Nc1ccc(C(F)(F)F)cc1)C(c1cccs1)N(C)C2=O (stereo not drawn) [TCMDC-123797] | 62.6
54 | O=C(Nc1cccc(-c2ccc(-c3nc4ccc(C(F)(F)F)cc4[nH]3)cc2)c1)c1cccnc1 [TCMDC-136930] | 51.27
55 | COc1ccc(N2CCN(CCCCNCc3ccc(NC(=O)c4cc(Cl)cc(Cl)c4)cc3)CC2)c(OC)c1 [TCMDC-138226] | 99.96
56 | Cc1nc(-c2cccc(Nc3nccc(NCC(O)c4ccccc4C)n3)c2)cs1 (stereo not drawn) [TCMDC-136567] | -8.142
57 | Cc1ccc2nc(C)cc(Nc3ccccc3O)c2c1 [TCMDC-123660] | -31.17
58 | COc1ccc(CCNCc2cc3c(C(C)(C)C)nn(-c4ccc(Cl)cc4)c3[nH]c2=O)cc1OC [TCMDC-125351] | 40.9
59 | CC(C)CCN1CCCN(Cc2cccc(NC(=O)c3ccc(Cl)c(Cl)c3)c2)CC1 [TCMDC-141827] | 68.73
60 | Oc1cc(Nc2ccnc3cc(-c4cccc(CN5CCOCC5)c4)ccc23)c(F)cc1Cl [TCMDC-138434] | 12.33
61 | Cc1noc(C)c1-c1cccc(CNCc2cccc(-c3cccc(-c4nc5cc(C(F)(F)F)ccc5[nH]4)c3)c2)c1.O=C(O)C(F)(F)F [TCMDC-133053] | -28.51
62 | COc1ccc(CNCc2ccc(-c3ccc(CNCCc4ccccc4)cn3)cc2)cn1 [TCMDC-141647] | 26.41
63 | Cc1ccc(C2=NNC3(S2)C(=O)Nc2ccc(C)cc23)cc1 (stereo not shown) [TCMDC-123866] | 44.96
64 | c1ccc(C23N=C(Nc4nc5ccccc5[nH]4)NC2(c2ccccc2)NC(Nc2nc4ccccc4[nH]2)=N3)cc1 (stereo not shown) [TCMDC-139082] | -85.59
